Assay [1] can be described thus: NCI Yeast Anticancer Drug Screen. Data for the rad50 strain (AID 155).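 Further: 0% = growth of vehicle-only cultures of the same strain.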 The following applies: S. cerevisiae rad50 strain growth inhibition, stronger effect = higher value. Summed up: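 Inhibition values express reduced yeast growth in compound-treated cultures relative to vehicle-treated controls.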
A short description of assay [2]: NCI Yeast Anticancer Drug Screen. Data for the mec2-1 strain (AID 157). The following applies: S. cerevisiae mec2-1 strain, stronger effect = higher value. Summed up:
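Readout is yeast growth inhibition, normalised to vehicle-treated controls, in the mec2-1 strain exposed to compound.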

The nature of assay [3]: NCI Yeast Anticancer Drug Screen. Data for the sgs1 mgt1 strain (AID 161).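 Further: 0% = growth of cultures given vehicle only.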 The following applies: S. cerevisiae sgs1 mgt1 strain, stronger effect = higher value. In outline: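 Compounds are added to genetically altered yeast, and growth is compared with cultures given vehicle alone to give percent inhibition.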
A short description of assay [4]: NCI Yeast Anticancer Drug Screen. Data for the cln2 rad14 strain (AID 165).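 Further: 0% = growth equal to vehicle treated cultures.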 The following applies: S. cerevisiae cln2 rad14 strain, stronger effect = higher value. In outline:
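Relative to vehicle controls, growth inhibition of compound-treated cln2 rad14 yeast was recorded.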

Assay [5] in a line: NCI Yeast Anticancer Drug Screen. Data for the bub3 strain (AID 167). Particulars: S. cerevisiae bub3 mutant strain, stronger effect = higher value. In outline:
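Steps: expose the mutant yeast strain to compound; grow alongside vehicle-treated cultures; measure growth; express inhibition against the vehicle cultures.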

Assay [6] in a line: NCI Yeast Anticancer Drug Screen. Data for the mlh1 rad18 strain (AID 175). The following applies: S. cerevisiae mlh1 rad18 strain growth inhibition, stronger effect = higher value. Summed up:
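Test agents were incubated with a yeast strain of defined genotype (DNA damage repair defect). Inhibition of growth was derived by comparison with vehicle-exposed cultures.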

Where [7] appears, read: at 5.0 µM (retest, dose inferred, filed as 0.5).
The mark [8] stands for this setting: at 50.0 µM (retest, dose inferred, filed as 5.0).

About 79,000 compounds went through this panel and 15% of them were active in at least one assay; those are over-represented in the sample as a whole. A number with no mark means an inactive call. Calls of active or inactive are those of the source. No stated cut-off is given here; in the data, active means growth inhibition above about 70%; inactive means the rest.

Consider `NC(=O)NOC(=O)c1ccccc1`, for which the growth inhibition was 42% in assay [1] (setting [7]); 97% (active) in assay [1] (setting [8]); 85.3% (active) in assay [1] (at 50.0 µM); 6% in assay [2] (setting [7]); 97% (active) in assay [2] (setting [8]); 87.5% (active) in assay [2] (at 50.0 µM). Besides, the growth inhibition in assay [3] (setting [7]) was 18%; in assay [3] (setting [8]), 95% (active); in assay [3] (at 50.0 µM), 87.4% (active); in assay [4] (setting [7]) it was -7%; in assay [4] (setting [8]) it was 96% (active); in assay [4] (at 50.0 µM) it was 86.8% (active). In addition, the growth inhibition is -4% in assay [5] (setting [7]); 95% (active) in assay [5] (setting [8]); 79.2% (active) in assay [5] (at 50.0 µM); 21% in assay [6] (setting [7]); 97% (active) in assay [6] (setting [8]); 96.8% (active) in assay [6] (at 50.0 µM).
With `O=S1(=O)c2ccccc2C(O)(c2ccccc2)c2cc3ccccc3n21` (configuration not stated), the growth inhibition in assay [1] (setting [7]) is 9%; in assay [1] (setting [8]), 95% (active); in assay [1] (at 50.0 µM), 95.8% (active); in assay [2] (setting [7]) it was 9%; in assay [2] (setting [8]), 96% (active); in assay [2] (at 50.0 µM), 95.5% (active). The growth inhibition is 12% in assay [3] (setting [7]); 97% (active) in assay [3] (setting [8]); 94.2% (active) in assay [3] (at 50.0 µM); 9% in assay [4] (setting [7]); 95% (active) in assay [4] (setting [8]); 94.9% (active) in assay [4] (at 50.0 µM). The growth inhibition in assay [5] (setting [7]) is 5%; in assay [5] (setting [8]), 96% (active); in assay [5] (at 50.0 µM), 94.3% (active); in assay [6] (setting [7]), 8%; in assay [6] (setting [8]), 95% (active); in assay [6] (at 50.0 µM) it was 95.5% (active).
Regarding `S=C(NN1CCOCC1)SSC(=S)NN1CCOCC1`, the growth inhibition in assay [1] (setting [7]) is 97% (active); in assay [1] (setting [8]), 99% (active); in assay [1] (at 50.0 µM), 99.5% (active); in assay [2] (setting [7]), 97% (active); in assay [2] (setting [8]) it was 99% (active); in assay [2] (at 50.0 µM) it was 99.6% (active). For the same compound, the growth inhibition in assay [3] (setting [7]) is 94% (active); in assay [3] (setting [8]), 99% (active); in assay [3] (at 50.0 µM), 99.6% (active); in assay [4] (setting [7]) it was 92% (active); in assay [4] (setting [8]) it was 83% (active); in assay [4] (at 50.0 µM), 99.3% (active). Besides, the growth inhibition in assay [5] (setting [7]) was 34%; in assay [5] (setting [8]), 99% (active); in assay [5] (at 50.0 µM), 99.8% (active); in assay [6] (setting [7]), 77% (active); in assay [6] (setting [8]) it was 99% (active); in assay [6] (at 50.0 µM), 99.5% (active).
As for `O=C(CCCN1CCC(C(O)c2ccc(F)cc2)CC1)c1ccc(F)cc1` (configuration not stated), the growth inhibition is 37% in assay [1] (setting [7]); 86% (active) in assay [1] (setting [8]); 71.5% (active) in assay [1] (at 50.0 µM); 33% in assay [2] (setting [7]); 78% (active) in assay [2] (setting [8]); 69.5% in assay [2] (at 50.0 µM). The growth inhibition in assay [3] (setting [7]) is 47%; in assay [3] (setting [8]), 95% (active); in assay [3] (at 50.0 µM), 79.8% (active); in assay [4] (setting [7]), 47%; in assay [4] (setting [8]) it was 87% (active); in assay [4] (at 50.0 µM), 68%. In addition, the growth inhibition was 53% in assay [5] (setting [7]); 97% (active) in assay [5] (setting [8]); 75.8% (active) in assay [5] (at 50.0 µM); 62% in assay [6] (setting [7]); 89% (active) in assay [6] (setting [8]); 68.5% in assay [6] (at 50.0 µM).
Turning to `ClC(Cl)(Cl)C1=CC2c3ccccc3C1c1ccccc12`, the growth inhibition is -14% in assay [1] (setting [7]); 91% (active) in assay [1] (setting [8]); 89.7% (active) in assay [1] (at 50.0 µM); 0% in assay [2] (setting [7]); 91% (active) in assay [2] (setting [8]); 21.6% in assay [2] (at 50.0 µM). Also, the growth inhibition in assay [3] (setting [7]) was -7%; in assay [3] (setting [8]), 91% (active); in assay [3] (at 50.0 µM), 87.8% (active); in assay [4] (setting [7]), -3%; in assay [4] (setting [8]), 90% (active); in assay [4] (at 50.0 µM), 22.8%. Also, the growth inhibition is -9% in assay [5] (setting [7]); 92% (active) in assay [5] (setting [8]); 28.7% in assay [5] (at 50.0 µM); -6% in assay [6] (setting [7]); 92% (active) in assay [6] (setting [8]); 89.5% (active) in assay [6] (at 50.0 µM).
`O=C1c2ccccc2C(=O)c2cc(S(=O)(=O)Cl)ccc21`: the growth inhibition in assay [1] (setting [7]) was 68%; in assay [1] (setting [8]) it was 99% (active); in assay [1] (at 50.0 µM) it was 76.1% (active); in assay [2] (setting [7]) it was 97% (active); in assay [2] (setting [8]), 99% (active); in assay [2] (at 50.0 µM) it was 60.9%. Also, the growth inhibition in assay [3] (setting [7]) was 94% (active); in assay [3] (setting [8]) it was 98% (active); in assay [3] (at 50.0 µM), 69.2%; in assay [4] (setting [7]), 55%; in assay [4] (setting [8]) it was 99% (active); in assay [4] (at 50.0 µM) it was -49.5%. Moreover, the growth inhibition in assay [5] (setting [7]) was 98% (active); in assay [5] (setting [8]) it was 99% (active); in assay [5] (at 50.0 µM) it was 72.5% (active); in assay [6] (setting [7]), 59%; in assay [6] (setting [8]), 99% (active); in assay [6] (at 50.0 µM) it was 75.8% (active).
For the compound `COC(=Nc1ccccc1)SSC(C)C`, the growth inhibition in assay [1] (setting [7]) was 23%; in assay [1] (setting [8]), 77% (active); in assay [1] (at 50.0 µM) it was 84.5% (active); in assay [2] (setting [7]) it was 19%; in assay [2] (setting [8]), 57%; in assay [2] (at 50.0 µM) it was 86.8% (active). Further, the growth inhibition was 38% in assay [3] (setting [7]); 87% (active) in assay [3] (setting [8]); 81.6% (active) in assay [3] (at 50.0 µM); 38% in assay [4] (setting [7]); 66% in assay [4] (setting [8]); 46.4% in assay [4] (at 50.0 µM). For the same compound, the growth inhibition in assay [5] (setting [7]) was 46%; in assay [5] (setting [8]), 92% (active); in assay [5] (at 50.0 µM), 86.2% (active); in assay [6] (setting [7]) it was 21%; in assay [6] (setting [8]) it was 64%; in assay [6] (at 50.0 µM), 85.5% (active).
As for `CCCCCN(C(=O)CCl)c1ccccc1`, the growth inhibition in assay [1] (setting [7]) was 2%; in assay [1] (setting [8]), 36%; in assay [1] (at 50.0 µM) it was 55.7%; in assay [2] (setting [7]), -3%; in assay [2] (setting [8]) it was 14%; in assay [2] (at 50.0 µM) it was 35.2%. Moreover, the growth inhibition in assay [3] (setting [7]) is -1%; in assay [3] (setting [8]), 19%; in assay [3] (at 50.0 µM), 53.7%; in assay [4] (setting [7]), 3%; in assay [4] (setting [8]) it was 5%; in assay [4] (at 50.0 µM), 13.8%. The growth inhibition was -4% in assay [5] (setting [7]); 6% in assay [5] (setting [8]); 50.5% in assay [5] (at 50.0 µM); -2% in assay [6] (setting [7]); 24% in assay [6] (setting [8]); 67.6% in assay [6] (at 50.0 µM).
Take `CSC(SC)=C1C(=O)NC(Cc2ccccc2)C1=O` (configuration not stated): the growth inhibition was 6% in assay [1] (setting [7]); 50% in assay [1] (setting [8]); 80.1% (active) in assay [1] (at 50.0 µM); 1% in assay [2] (setting [7]); 35% in assay [2] (setting [8]); 36.1% in assay [2] (at 50.0 µM). The growth inhibition in assay [3] (setting [7]) is 0%; in assay [3] (setting [8]), 66%; in assay [3] (at 50.0 µM), 71.8% (active); in assay [4] (setting [7]), 2%; in assay [4] (setting [8]), 24%; in assay [4] (at 50.0 µM), 37.5%. Besides, the growth inhibition in assay [5] (setting [7]) was 1%; in assay [5] (setting [8]), 34%; in assay [5] (at 50.0 µM), 50.3%; in assay [6] (setting [7]), 5%; in assay [6] (setting [8]), 68%; in assay [6] (at 50.0 µM), 83% (active).

The record behind these values is PubChem BioAssay (NCI).
